Assay [1] can be described thus: optical density shifts of acrAB sulA E. coli – strain DRC41, OD650, 48 h, E. coli filamentation inducer project, primary screen (AID 1152).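 Note: E. coli MC1000 strain DRC41 lacking acrAB efflux pump and sulA.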 The following applies: higher = more signal, called active from +8 up or from −8 down.
Assay [2] can be described thus: probe aLefty1 binding on compound microarray – biochemical, small-molecule microarray, 635/667 nm fluorescence, primary screen (AID 1153).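 Note: score merges spot fluorescence with signal-to-noise ratio from the scanned slide images.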 The following applies: higher = more signal.
A short description of assay [3]: plasmodial surface anion channel blockers, osmotic lysis – cell-based, P. falciparum Indochina, OD700, 1 h, primary screen (AID 1154). The conditions noted are these: P. falciparum Indochina infected RBC osmotic lysis, higher = more signal, called active from +8 up or from −8 down.
Assay [4] can be described thus: plasmodial surface anion channel blockers, osmotic lysis – cell-based, P. falciparum Indochina, OD700, 2 h, primary screen (AID 1155).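 Note: lysis reports solute entry through the parasite surface anion channel PSAC.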 The following applies: P. falciparum Indochina infected erythrocytes, higher = more signal, called active from +8 up or from −8 down.
Assay [5] can be described thus: changes in parasitized red cell lysis, either direction – P. falciparum Indochina, OD700, 3 h, PSAC antagonist project, primary screen (AID 1156). The conditions noted are these: P. falciparum-infected erythrocytes, osmotic lysis, higher = more signal, called active from +8 up or from −8 down.
Assay [6] can be described thus: plasmodial surface anion channel blockers, osmotic lysis – cell-based, P. falciparum Indochina, OD700, 18 h, primary screen (AID 1157). The following applies: P. falciparum Indochina infected erythrocytes, osmotic lysis OD700, 18 h; higher = more signal, called active from +8 up or from −8 down.
The nature of assay [7]: S6 kinase pathway phospho-S6 level changes – cell-based, A549, cytoblot, luminescence, serum-stimulated, primary screen (AID 1158).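 Note: serum-stimulated A549 lung adenocarcinoma cells; signal is phosphorylated S6 detected by cytoblot immunostaining with HRP secondary.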 The conditions noted are these: 5 h, higher = more signal.
Assay [8] addresses NADPH oxidase 2 (Homo sapiens) (UniProt P04839). Nature of the assay: compounds shifting NOX2 Amplex Red fluorescence – cell-based, HEK293-NOX2, PMA-stimulated, NOX inhibitor project, primary screen (AID 1159). Note: test concentration not given here. The conditions noted are these: 45 min, higher = more signal, called active from +8 up or from −8 down.
The target of assay [9] is NADPH oxidase 4 (Homo sapiens) (UniProt Q9NPH5). Nature of the assay: compounds shifting NOX4 Amplex Red fluorescence – cell-based, HEK293-NOX4, tetracycline-induced, NOX inhibitor project, primary screen (AID 1160). The conditions noted are these: HEK293-NOX4, Amplex Red H2O2 fluorescence, 45 min; higher = more signal, called active from +8 up or from −8 down.
NADPH oxidase 4 (Homo sapiens), sequence (Q9NPH5 whole entry, looked up): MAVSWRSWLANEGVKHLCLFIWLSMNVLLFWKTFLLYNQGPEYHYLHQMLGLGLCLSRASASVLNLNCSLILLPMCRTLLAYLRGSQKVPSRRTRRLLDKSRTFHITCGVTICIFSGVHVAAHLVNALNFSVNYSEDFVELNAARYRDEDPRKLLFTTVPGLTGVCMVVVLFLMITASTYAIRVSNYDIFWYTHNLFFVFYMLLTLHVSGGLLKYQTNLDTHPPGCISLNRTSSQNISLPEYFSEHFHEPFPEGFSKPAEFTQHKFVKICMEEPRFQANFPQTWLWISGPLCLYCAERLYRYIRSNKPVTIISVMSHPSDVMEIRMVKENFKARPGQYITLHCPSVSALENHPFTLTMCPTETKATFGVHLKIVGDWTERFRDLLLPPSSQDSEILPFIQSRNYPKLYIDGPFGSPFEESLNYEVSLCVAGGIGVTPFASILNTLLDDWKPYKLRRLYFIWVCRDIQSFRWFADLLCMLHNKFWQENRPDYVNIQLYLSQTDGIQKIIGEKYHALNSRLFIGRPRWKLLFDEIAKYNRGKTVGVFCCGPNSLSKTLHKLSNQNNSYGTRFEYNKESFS
Assay [10] concerns the target NADPH oxidase 5 (Homo sapiens) (UniProt Q96PH1). Put plainly: compounds shifting NOX5 Amplex Red fluorescence – cell-based, HEK293-NOX5, NOX inhibitor project, primary screen (AID 1161). The conditions noted are these: HEK293-NOX5, ionomycin, 45 min, higher = more signal.
A short description of assay [11]: compound effects on lung adenocarcinoma cell viability – A549, calcein-AM fluorescence, 48 h, basal, profiling panel (AID 1162). Note: test concentration not given here. The following applies: higher = more signal.
Assay [12] in a line: compound effects on differentiated 3T3-L1 adipocyte viability – cell-based, 3T3-L1 adipocytes, calcein-AM fluorescence, 48 h, basal, profiling panel (AID 1163). Note: test concentration not given here. The conditions noted are these: 3T3-L1 adipocytes viability, higher = more signal.
Assay [13] in a line: compound effects on hepatocellular carcinoma cell viability – HepG2, calcein-AM fluorescence, 48 h, basal, profiling panel (AID 1164). Note: test concentration not given here. The following applies: higher = more signal.
A short description of assay [14]: compound effects on multiple myeloma cell viability – MM1S, calcein-AM fluorescence, 48 h, basal, profiling panel (AID 1165).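 Note: viability of MM1S multiple myeloma cells under basal unstimulated conditions; test concentration not given here.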 The following applies: higher = more signal.
Assay [15] can be described thus: calcein-AM signal in unstimulated myeloma cells – cell-based, calcein-AM fluorescence, 48 h, PK04 Diversity Set, profiling panel (AID 1166).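 Note: cells grown under basal conditions without added stimulus; test concentration not given here.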 The conditions noted are these: RPMI8226 myeloma viability, higher = more signal.
The nature of assay [16]: JC-1 mitochondrial signal, unstimulated HepG2 cells – cell-based, JC-1 fluorescence, 24 h, 100 nL compound, profiling panel (AID 1167). Note: test concentration not given here. The conditions noted are these: HepG2 mitochondrial potential, higher = more signal.
A short description of assay [17]: JC-1 mitochondrial signal, unstimulated adipocytes – cell-based, JC-1 fluorescence, 3T3-L1 adipocytes, 24 h, 100 nL compound, profiling panel (AID 1168). Note: test concentration not given here. The following applies: JC-1 mitochondrial fluorescence, higher = more signal, called active from +8 up or from −8 down.
A short description of assay [18]: JC-1 mitochondrial signal, unstimulated myeloma cells – cell-based, JC-1 fluorescence, RPMI8226, 24 h, 100 nL compound, profiling panel (AID 1169). Note: test concentration not given here. The following applies: JC-1 mitochondrial potential fluorescence, higher = more signal.
The nature of assay [19]: JC-1 mitochondrial signal, unstimulated MM1S myeloma – cell-based, JC-1 fluorescence, 24 h, 100 nL compound, profiling panel (AID 1170). Note: test concentration not given here. The conditions noted are these: MM1S mitochondrial potential, higher = more signal.
Assay [20] in a line: resazurin metabolic signal in A549 cells – cell-based, resazurin fluorescence, 24 h, PK04 Diversity Set, profiling panel (AID 1171). Note: test concentration not given here. The conditions noted are these: A549 viability, higher = more signal, called active from +8 up or from −8 down. For orientation: Resazurin is reduced to fluorescent resorufin, in cell work by metabolically active cells.

This passage reports z-score and composite z-score results from PubChem BioAssay.

Active and inactive are the calls of the source.

NADPH oxidase 2 (Homo sapiens), sequence (P04839 whole entry, looked up): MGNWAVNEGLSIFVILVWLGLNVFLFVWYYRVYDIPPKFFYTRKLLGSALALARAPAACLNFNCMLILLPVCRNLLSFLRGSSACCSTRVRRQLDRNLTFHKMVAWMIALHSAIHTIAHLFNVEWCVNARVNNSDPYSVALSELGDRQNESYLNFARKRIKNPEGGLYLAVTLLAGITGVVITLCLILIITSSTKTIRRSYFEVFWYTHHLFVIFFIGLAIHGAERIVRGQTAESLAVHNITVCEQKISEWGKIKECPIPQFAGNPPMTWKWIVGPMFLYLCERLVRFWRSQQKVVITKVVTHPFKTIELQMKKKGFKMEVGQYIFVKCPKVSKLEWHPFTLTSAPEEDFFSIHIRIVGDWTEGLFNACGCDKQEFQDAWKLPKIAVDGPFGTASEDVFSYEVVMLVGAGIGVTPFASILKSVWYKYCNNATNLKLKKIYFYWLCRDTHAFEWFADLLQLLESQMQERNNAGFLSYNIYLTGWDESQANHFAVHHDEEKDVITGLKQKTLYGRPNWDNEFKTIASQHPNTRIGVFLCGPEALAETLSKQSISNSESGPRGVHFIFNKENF
NADPH oxidase 5 (Homo sapiens), sequence (Q96PH1 whole entry, looked up): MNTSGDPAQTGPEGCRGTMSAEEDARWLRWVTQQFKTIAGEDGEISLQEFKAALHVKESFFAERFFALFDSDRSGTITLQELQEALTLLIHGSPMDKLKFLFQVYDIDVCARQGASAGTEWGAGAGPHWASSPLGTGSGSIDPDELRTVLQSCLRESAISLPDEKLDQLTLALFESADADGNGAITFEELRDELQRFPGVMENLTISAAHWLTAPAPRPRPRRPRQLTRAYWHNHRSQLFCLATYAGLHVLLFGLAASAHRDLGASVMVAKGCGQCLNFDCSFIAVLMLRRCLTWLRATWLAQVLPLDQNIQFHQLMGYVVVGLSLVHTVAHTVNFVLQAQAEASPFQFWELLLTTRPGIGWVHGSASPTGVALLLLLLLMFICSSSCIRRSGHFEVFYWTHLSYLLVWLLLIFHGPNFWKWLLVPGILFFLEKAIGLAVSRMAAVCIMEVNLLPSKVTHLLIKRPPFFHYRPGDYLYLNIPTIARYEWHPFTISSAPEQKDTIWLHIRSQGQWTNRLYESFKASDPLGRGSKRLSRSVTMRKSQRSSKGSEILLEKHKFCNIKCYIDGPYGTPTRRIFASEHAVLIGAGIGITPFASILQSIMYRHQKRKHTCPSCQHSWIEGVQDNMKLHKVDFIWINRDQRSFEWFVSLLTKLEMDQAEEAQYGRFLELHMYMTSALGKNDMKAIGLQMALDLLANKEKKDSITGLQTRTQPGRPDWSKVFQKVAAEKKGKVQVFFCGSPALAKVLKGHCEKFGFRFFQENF

As to `C#CCNC(/C=C/c1ccccc1)CO` (stereo not given), the z-score in [1] was -0.759 (inactive); in [3], -0.181 (inactive); in assay [4] it was 0.36 (inactive); in [5], 0.286 (inactive); in [6], 0.0834 (inactive); in [7], 0.168. Moreover, the z-score in [8] is -0.867 (inactive); in assay [9], 0.813 (inactive); in assay [10] it was -0.548; in [11], -0.165; in [12], -0.239; in [13], -0.624. For the same molecule, the z-score in [14] is -0.295; in assay [15], -0.987; in [16], -1.02; in assay [17], 0.308 (inactive); in assay [18], 0.38; in [19] it was -0.323. Moreover, the z-score in assay [20] was 0.234 (inactive). In addition, in [2], the composite z-score is -0.252.
On to `COC(=O)[C@H]1[C@@H]2COc3ccccc3[C@H]2N[C@H]1C(=O)OC`, for which the z-score in [1] is 0.896 (inactive); in [3], 0.262 (inactive); in assay [4] it was -0.122 (inactive); in assay [5] it was -0.406 (inactive); in [6], -0.21 (inactive); in assay [7], 0.12. Further, the z-score is -2.88 (inactive) in assay [8]; 0.28 (inactive) in assay [9]; -1.9 in assay [10]; 0.0306 in assay [11]; 0.0308 in assay [12]; 0.648 in [13]. The z-score in assay [14] is -1.29; in [15], -0.347; in assay [16] it was 0.321; in assay [17], -0.819 (inactive); in [18] it was 0.195; in assay [19], -0.975. The z-score in assay [20] was -0.124 (inactive). The composite z-score in [2] was -0.0046.
For `CC(C)C[C@@H]1NC(=O)[C@H](CC(C)C)NC(=O)[C@@]23C(=O)N[C@@H](Cc4ccccc4)C2[C@H](C)[C@@]2(C)O[C@H]2C3/C=C/CC/C=C/CNC1=O` (stereo not given in full), the z-score is -0.239 (inactive) in assay [1]; 1.7 (inactive) in assay [3]; 0.627 (inactive) in assay [4]; 1.33 (inactive) in [5]; 0.575 (inactive) in assay [6]; -0.0044 in [7]. Moreover, the z-score is 0.123 (inactive) in assay [8]; 0.349 (inactive) in [9]; -1.62 in assay [10]; -0.422 in assay [11]; 1.31 in assay [12]; -0.766 in [13]. In addition, the z-score in [14] is -1.66; in assay [15] it was -2.04; in assay [16] it was 2.33; in [17], -0.141 (inactive); in assay [18], -0.366; in assay [19], 0.19. Further, the z-score in assay [20] is 1 (inactive). The molecule further came in with a composite z-score in [2] of 0.0275.
Regarding `CCN1C(C)=C(C(=O)OC)[C@@H](c2ccccc2)N2C(=O)[C@](O)(C(=O)OC)[C@@H](c3ccccc3)C(C(=O)c3ccccc3)=C12`, the z-score in assay [1] is 0.282 (inactive); in assay [3], 1.78 (inactive); in [4], 0.489 (inactive); in assay [5], 1.16 (inactive); in [6], 0.978 (inactive); in assay [7], 1.3. The z-score in [8] was 0.6 (inactive); in assay [9] it was 0.828 (inactive); in [10], -0.284; in [11], 0.804; in assay [12], 0.439; in assay [13], 0.534. Moreover, the z-score in [14] is 0.144; in [15] it was -0.623; in [16], 4.64; in assay [17] it was 0.454 (inactive); in assay [18], -0.602; in assay [19] it was 0.229. Besides, in assay [20], the z-score is 2.64 (inactive). Also, in [2], the composite z-score is -0.142.
Regarding `CC(=O)NCCCC[C@@H]1NC(=O)[C@H]2C[C@@H](C(=O)NCCCCCCN(C)C)[C@@H](c3cccc(OCCO)c3)N2C1=O`, the z-score in [1] is -0.179 (inactive); in [3], 2.81 (inactive); in assay [4], 0.461 (inactive); in assay [5] it was 1.25 (inactive); in assay [6], 0.376 (inactive); in assay [7], 0.317. Also, the z-score in [8] is 0.779 (inactive); in assay [9], 0.301 (inactive); in assay [10] it was 1.44; in [11] it was 0.214; in [12], 0.509; in assay [13] it was 0.344. Besides, the z-score was 0.27 in assay [14]; 0.079 in assay [15]; -0.0861 in assay [16]; -0.308 (inactive) in [17]; -0.125 in [18]; -0.376 in assay [19]. In [20], the z-score was -0.739 (inactive). This molecule also yielded a composite z-score in assay [2] of 0.257.
